LASV entry inh – inhibitors of Lassa virus binding or cell entry | Potency, µM (top dose mostly 37.9 µM), for the others: top-dose activity change, negative = inhibition, actives largely listed as inhibitors | Lassa virus pseudotype entry inhibition, cell reporter | AID 540256 | hit rate 1.2% among 300,000; calls by dose curve; tested in HEK293 cells; further: potency means the concentration at half of the fitted maximal effect; on the % scale 0 is the no-effect control and ±100 the full control effect; nearly all actives have a fitted effect of over 50% in size
Pf growth 96h – inhibits malaria parasite growth, 96 h. P. falciparum luciferase reporter growth, 96 h. Potency, µM (top dose mostly 28.7 µM), for inactives: top-dose activity change, negative = inhibition, actives largely listed as inhibitors. hit rate 6.9% among 320,000; further: potency means the concentration at half of the fitted maximal effect; on the % scale 0 is the no-effect control and ±100 the full control effect
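Readout is luminescence from an integrated firefly luciferase in P. falciparum. Red cells, 2% hematocrit and 0.05% parasitemia final, were cultured with compound through two parasite generations (96 hours) at 37 C, 5% CO2.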
Shiga toxin inh – blocks Shiga toxin action in Vero cells; inhibition, % at 38.7 µM; hit rate 9.2% among 290,000; Vero cells, Shiga toxin protein synthesis inhibition reporter; in the data active means inhibition mostly above about 28%, no sharp cut-off; inactive means mostly below about 43%; further: 0% is about no effect
Pf growth 48h – P. falciparum growth inhibition at 48 hours (one generation). P. falciparum luciferase growth in erythrocytes, 48 h. Potency, µM (highest dose often 28.7 µM), without a hit: top-dose activity change, negative = inhibition, usual class: inhibitors. hit rate 5.9% among 310,000. AID 504832; further: potency means the concentration at half of the fitted maximal effect; on the % scale 0 is the no-effect control and ±100 the full control effect
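Cell-based growth assay: transgenic P. falciparum expressing firefly luciferase, cultured in red cells within RPMI 1640 containing 0.5% w/v Albumax, 24 mM bicarbonate and gentamycin. A drop in luciferase activity indicates inhibition.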
CHX counter – affects cycloheximide protein synthesis inhibition readout, counter-screen | cell reporter, cycloheximide protein synthesis inhibition counterscreen | hit rate 12% among 300,000 | max response, %; in the data active means max response mostly above about 13%, no sharp cut-off; inactive means mostly below about 14%; further: read at 38.3 µM for the half of the compounds with a filed dose; 0% is about no effect
MARV entry inh – blocks Marburg virus binding to or entry into cells; hit rate 1.8% among 300,000; Marburg virus pseudotyped entry inhibition, cell reporter; Potency, µM (series often up to 37.8 µM), without a hit: at the top dose activity change, negative = inhibition, actives largely listed as inhibitors; calls by dose curve; tested in HEK293 cells; further: potency means the concentration at half of the fitted maximal effect; on the % scale 0 is the no-effect control and ±100 the full control effect
An asterisk follows results filed as active; i = inactive; ? = inconclusive; nt = not tested or not shown; + = active, no number; [ ] = dose if it differs, or a comment. Only some compounds are listed: those with a hit (about 19% of all), similar ones and a draw of the others. Unless noted, the call rests on the fitted dose curve; in most records, active means well fitted inhibition curve with a large enough effect; inconclusive means small, poorly fitted or top-dose-only effect, or another doubt; inactive means no such curve, though single readings can be large or run the other way.

SMILES | LASV entry inh | Pf growth 96h | Shiga toxin inh | Pf growth 48h | CHX counter | MARV entry inh
CCOC(=O)N1CCN(C(=O)CC(C(=O)N2CCc3ccccc32)n2ccnc2)CC1 (stereo not drawn) | -1.3% | 19.1% | 2.2 | 0.0329µM* | -7.8 | 6.5%
CC1OC(OC2C(O)CC(OC3C(O)CC(OC4CCC5(C)C(CCC6C5CCC5(C)C(C7=CC(=O)OC7)CCC65O)C4)OC3C)OC2C)CC(O)C1O (stereo not drawn) | nt | 4.78µM* | -22.0 | 15.1µM* | -4.5 | nt
CC(C)c1ccc(N=Cc2c(O)n(C3CC3)c(=S)[nH]c2=O)cc1 | 11.0% | 16.7% | 52.0* | 16.0% | 10.4* | 23.2%
COc1ccc(CCNC(=O)CS(=O)Cc2nc(-c3ccccc3F)oc2C)cc1OC (stereo not drawn) | -7.3%[46.1 µM] | -0.4% | -8.6 | 5.6% | -2.7 | 22.0%[46.1 µM]
COCCCNC(=O)CN(C1CCCCC1)S(=O)(=O)c1ccc(C)cc1 | 5.3% | 1.3% | -15.9 | 0.0% | -2.9 | 6.8%
CC1CCCN(c2ccc3nncn3n2)C1 (stereo not drawn) | nt | 12.2% | -7.6 | nt | -4.5 | nt
COc1ccc(NC(=O)c2sc3nc(C)cc(C)c3c2N)cc1 | nt | ? | 43.3* | 160.7% | 34.3* | nt
Cc1cc(C)c2c(N)c(C(=O)Nc3ccc([N+](=O)[O-])cc3)sc2n1 | nt | 41.6% | 41.9* | 111.3% | 19.8* | nt
COc1ccc(CCNc2nc3c(-c4cccc(C(F)(F)F)c4)nnn3c3ccccc23)cc1OC | 13.4%[46.1 µM] | nt | nt | nt | nt | 12.2%[46.1 µM]
CC(C)NC[C@H](O)COc1cccc2[nH]ccc12 | 12.6% | 10.7% | -5.0 | 22.2% | -2.4 | ?
Cc1ccc(S(=O)(=O)N2CCN(CC(=O)N(CC(C)C)c3c(N)n(CC(C)C)c(=O)[nH]c3=O)CC2)c(C)c1 | 18.7% | 4.15µM* | -12.2 | ? | -1.1 | 1.1%
CC(=O)NNc1cc(N2CCOCC2)nc(N2CCOCC2)n1 | nt | ? | 1.3 | 0.0% | -0.9 | nt
COc1cccc(-c2cc(C(=O)N3CCN(S(=O)(=O)c4ccccc4)CC3)[nH]n2)c1 | nt | ? | -4.6 | ? | -3.4 | nt
CC(=O)Nc1ccc(N=Nc2ccc(O)cc2)cc1 | ? | 133.6% | + | 276.1% | 34.8* | ?
C=CCc1ccccc1OCC(O)CNC(C)C (stereo not drawn) | 1.8% | ? | -12.4 | 13.5µM* | -3.6 | 17.8µM*
CCCc1cc(=O)oc2cc(C)cc(OC(C)C(=O)N[C@@H](Cc3c[nH]c4ccccc34)C(=O)O)c12 (stereo partly drawn) | nt | 47.3% | -9.6 | 13.9% | -3.2 | -7.9%
NC(N)=NC(=O)c1nc(Cl)c(N)nc1N | 5.4% | ? | -14.2 | 3.79µM* | -3.9 | -15.9%
O=C(Nc1c2c(nn1-c1ccccc1)CS(=O)C2)c1ccc(Br)o1 (stereo not drawn) | 2.0% | 29.8% | -14.0 | 14.0% | -1.7 | -12.5%
COc1ccc(C2C=C(C34CC5CC(CC(C5)C3)C4)NC(=S)N2)cc1OC (stereo not drawn) | ? | 9.28µM* | -10.5 | ? | -3.4 | ?
CCCCn1c(N)c(N(CCOC)C(=O)C2CCN(S(=O)(=O)c3ccc(C)cc3)CC2)c(=O)[nH]c1=O | 7.4% | -11.4% | nt | 9.2% | nt | 0.6%
CNC(C(=O)c1ccccc1)C(OC(C)C)c1ccc(Cl)cc1 (stereo not drawn) | 14.9% | -41.4% | 15.8 | ? | -3.5 | ?
COc1cc(/C=C2\SC(=O)N(c3ccc(Cl)cc3)C2=O)cc([N+](=O)[O-])c1O | -6.2% | ? | 22.5 | -24.1% | -0.2 | ?
COc1ccc(C(=O)C2CC2c2ccc3c(c2)OCO3)cc1 (stereo not drawn) | ? | -27.7% | 8.3 | 269.4% | 9.2 | ?
CC(C)CN(C)c1nc(N)c(C(=O)N=C(N)N)nc1Cl | nt | nt | nt | nt | nt | 7.08µM*
Cc1onc(-c2ccccc2Cl)c1C(=O)OCC(=O)N1CCCc2ccccc21 | -13.1% | ? | 12.2 | 9.28µM* | -0.1 | -24.1%
SMILES | LASV entry inh | Pf growth 96h | Shiga toxin inh | Pf growth 48h | CHX counter | MARV entry inh
Nc1c(Cl)ncnc1N1CCCC1 | 9.1%[46.1 µM] | ? | 16.2 | 5.7% | -1.9 | -14.0%[46.1 µM]
Cc1cc(OC(C)C(=O)NCCc2c[nH]c3ccccc23)c2c(C)cc(=O)oc2c1 (stereo not drawn) | nt | 1.65µM* | -2.2 | 1.47µM* | -1.7 | nt
CCSC1=N/C(=C\c2ccc(C(=O)O)cc2)C(=O)S1 | 6.3% | 13.1µM* | -17.8 | nt | -3.3 | 19.3%
CC(C(=O)Nc1ccccc1-c1ccccc1)N1CCN(C(=O)c2ccccc2)CC1 (stereo not drawn) | ? | ? | -5.1 | ? | -1.1 | ?
O=S(=O)(NCC(c1ccco1)N1CCc2ccccc21)c1ccccc1 (stereo not drawn) | 13.1% | ? | nt | ? | nt | ?
CCc1ccc(C(=O)COC(=O)c2ccc(Cl)nc2)cc1 | -2.4%[46.1 µM] | 270.9% | 65.2* | i | 41.5* | 0.7%[46.1 µM]
COc1ccc(NC(=O)CSc2nc3ccccc3c(=O)n2CCCN2CCOCC2)c(OC)c1 | -29.5% | ? | 1.5 | ? | -4.7 | -27.0%[46.1 µM]
O=c1[nH]c(=S)n(C2CCCCC2)c(O)c1C=NCCN1CCOCC1 | nt | -3.5% | -3.9 | ? | -1.9 | nt
Cc1ccc2nc(N3CC(=O)Nc4ccccc43)nc(-c3ccccc3)c2c1 | ? | 9.28µM* | -15.7 | -8.7% | -9.3 | ?
CSCCC(NS(=O)(=O)c1ccc2c(c1)oc(=O)n2C)C(=O)N1CCN(c2ccc(F)cc2)CC1 (stereo not drawn) | 8.7%[46.1 µM] | nt | nt | nt | nt | nt
CC(=O)Nc1ccc(N=NN2CCOCC2)cc1 | 15.1%[46.1 µM] | 39.1% | 73.2* | 17.3% | 46.1* | ?
Cc1c(C(=O)OCC(=O)c2ccc3c(c2)OCCO3)oc2ccccc12 | -1.6% | ? | 58.7* | 12.4% | 36.3* | 20.4%[46.1 µM]
CCCCn1c(N)c(N(CCOC)C(=O)C2CCN(S(=O)(=O)c3ccc(C)cc3C)CC2)c(=O)[nH]c1=O | 9.0% | ? | nt | 13.1µM* | nt | 17.1%
Cc1cc(C(=O)OCC(=O)Nc2ccc(F)cc2F)c(C)o1 | -0.5% | -9.9% | 13.7 | ? | 16.6* | ?
Cc1cc(C(=O)OCC(=O)c2ccc3c(c2)OCCO3)c(C)o1 | -2.9% | -28.5% | 113.7* | 117.4% | 36.6* | 24.9%
CC(OC(=O)c1cccnc1Cl)C(=O)Nc1ccc2c(c1)OCCO2 (stereo not drawn) | -10.1% | 25.7% | 2.7 | 11.0% | 11.5 | 3.1%
O=C(NN=C1CCCC1)c1cc(Br)ccc1O | nt | ? | 43.4 | 27.9% | 23.0* | nt
CN1CCN(Cc2nc3ccccc3c(=O)n2Cc2nc(-c3ccc4ccccc4c3)cs2)CC1 | ? | ? | -18.9 | 11.7µM* | -12.7 | ?
Cc1cc(C(=O)OCC(=O)c2ccc(Br)s2)c(C)o1 | nt | 33.0% | 36.3 | 23.8% | 32.6* | -1.5%
CCCc1cc(=O)oc2c(C)c(OC(C)C(=O)NCc3ccccn3)ccc12 (stereo not drawn) | nt | -3.1% | -2.8 | -3.4% | -2.9 | nt
CN(C)Cc1nc2ccccc2c(=O)n1Cc1nc(C(C)(C)C)cs1 | -18.0% | -18.2% | 15.0 | 13.1µM* | -6.6 | ?
CCCc1cc(=O)oc2cc(C)cc(OC(C)C(=O)NCCCN3CCOCC3)c12 (stereo not drawn) | nt | ? | -4.1 | ? | 15.0 | nt

Screens (PubChem)
